The structures appear in SMILES notation. Structures can show the parent of a compound that is named as a salt.

For the experiment, the system named is MARIMO. Nature of the experiment: cell viability relative to vehicle control; higher = less cytotoxic. The note with it: 10 µM; SRSF2 genotype: SRSF2 wt/wt. In a few lines:
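CRISPR-edited SRSF2 P95 mutant and isogenic wild-type clones of four leukaemia lines were screened against Selleck bioactive, kinase and epigenetic probe libraries, with identity-inconsistent compounds removed. Compounds were acoustically dispensed into 384-well plates at a single 10 µM dose, with 2000 cells in 50 µL medium per well. After 48 h, supernatant was removed and CellTiter-Glo luminescence was read. Viability was expressed as percent of the on-plate DMSO vehicle control, analysed in Genedata Screener.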
A word on the cell viability: it is a read-out of living cells in per cent, often relative to untreated cells. For `O=C(Nc1cccc(Cl)c1)Nc1ncc(CCNc2ncnc3ccsc23)s1` [SNS-314 Mesylate], the cell viability was found to be 76.5%.

For the molecule `O=C(c1cn(Cc2cncn2Cc2ccc(Br)cc2)cc1-c1cccc2ccccc12)N1CCOCC1`, the cell viability came to 36.4%.

Consider `COc1cc(N2CCN(C)CC2)ccc1Nc1nccc(-c2cn(C)c3cnccc23)n1`, for which the cell viability was determined as 39.1%. With `O=c1c(-c2ccc(O)cc2)coc2cc(O[C@@H]3O[C@H](CO)[C@@H](O)[C@H](O)[C@H]3O)ccc12` [Daidzin] the figure was 104%; with `COc1nc(C)cnc1NS(=O)(=O)c1cccnc1-c1ccc(-c2nnco2)cc1` [Zibotentan (ZD4054)], 97.6%; with `Nc1ccc(-c2cccc(C(=O)Nc3cnc4nc(N5CCOCC5)oc4c3)n2)cn1`, 91.6%. The figure for `C[C@@H]1CC[C@@]2(OC1)O[C@H]1C[C@H]3[C@@H]4CC=C5C[C@@H](O[C@@H]6O[C@H](CO)[C@@H](O)[C@H](O)[C@H]6O)CC[C@]5(C)[C@H]4CC[C@]3(C)[C@H]1[C@@H]2C` [Trillin] is 78.7%; for `CCCC(C)NC(=O)c1ccc(Cl)c(Cl)c1` (stereo not given) it is 96.2%; for `C[C@@H]1C/C=C/C=C/C=C/C=C/[C@H](O[C@@H]2O[C@H](C)[C@@H](O)[C@H](N)[C@@H]2O)C[C@@H]2O[C@](O)(C[C@@H](O)C[C@H]3O[C@@H]3/C=C/C(=O)O1)C[C@H](O)[C@H]2C(=O)O` [Natamycin] it is 105%. With `CN1CCN(c2ccc(Nc3ncc4cc(C#N)c(=O)n(C5CCCC5)c4n3)cc2)CC1` the figure was 58.4%; with `COc1ccc(-c2oc3c(CC=C(C)C)c(O[C@@H]4O[C@H](CO)[C@@H](O)[C@H](O)[C@H]4O)cc(O)c3c(=O)c2O[C@@H]2O[C@@H](C)[C@H](O)[C@@H](O)[C@H]2O[C@@H]2O[C@@H](C)[C@H](O)[C@@H](O)[C@H]2O)cc1` [Epmedin C], 103%. As to `CC1=C(CC[C@@H](C)CO[C@@H]2O[C@H](CO)[C@@H](O)[C@H](O)[C@H]2O)O[C@H]2C[C@H]3[C@@H]4CC=C5C[C@@H](O[C@@H]6O[C@H](CO)[C@@H](O[C@@H]7O[C@@H](C)[C@H](O)[C@@H](O)[C@H]7O)[C@H](O)[C@H]6O[C@@H]6O[C@@H](C)[C@H](O)[C@@H](O)[C@H]6O)CC[C@]5(C)[C@H]4CC[C@]3(C)[C@@H]12` [Pseudoprotodioscin], the cell viability amounted to 104%. With `O=C(NC[C@H](O)CN1CCc2ccccc2C1)c1cc(NC2COC2)ncn1` the figure was 98.1%. Regarding `CCCc1cc(C)[nH]c(=O)c1CNC(=O)c1cc(-c2ccc(N3CCN(C)CC3)nc2)nc2c1cnn2C(C)C`, the cell viability was determined as 47.7%. With `Cc1cc(NS(=O)(=O)c2ccc(N)cc2)nc(C)n1` [sulfaisodimidine] the figure was 101%; with `Cn1cnc(-c2cc3nccc(Oc4ccc(NC(=S)NC(=O)Cc5ccccc5)cc4F)c3s2)c1`, 105%. With `Fc1ccc(C(c2ccc(F)cc2)N2CCN(C/C=C/c3ccccc3)CC2)cc1` [Flunarizine 2HCl] the figure was 37.9%; with `CNc1cccc(CCOc2ccc3c(c2)CN(CC(F)(F)F)C(=O)[C@H](CC(=O)O)C3)n1`, 102%.

`Cc1cccc(-c2[nH]c(C(C)(C)C)nc2-c2ccc3c(c2)OCO3)n1`: the cell viability stood at 63.3%.

In the case of `CCOc1ccc(Cc2cc([C@]34OC[C@](CO)(O3)[C@@H](O)[C@H](O)[C@H]4O)ccc2Cl)cc1` [Ertugliflozin], the cell viability is 101%. For the molecule `COC(=O)[C@H](c1ccccc1Cl)N1CCc2sccc2C1` [Clopidogrel (Plavix)], the cell viability was determined as 101%.

Regarding `CCCCCCCCCCCCCCCC(=O)OC` [Methyl palmitate], the cell viability amounted to 92.7%. The figure for `O=[N+]([O-])c1ccc(S(=O)(=O)N2CCN(c3ccnc4cc(Cl)ccc34)CC2)c([N+](=O)[O-])c1` is 30.7%; for `Clc1ccc(COC(Cn2ccnc2)c2ccc(Cl)cc2Cl)c(Cl)c1` (stereo not given) [Miconazole (Monistat)] it is 73%; for `C[n+]1cc2c3c(ccc2c2ccc4cc5c(cc4c21)OCO5)OCO3` [Sanguinarine chloride] it is 0.38%. For `CC1(C)Cc2c(sc(NC(=O)c3ccn[nH]3)c2C(N)=O)C(C)(C)O1`, the cell viability came out at 93.3%. With `CCN=C1N[C@@H]2[C@@H](O)[C@H](O)[C@@H](CO)O[C@@H]2S1` [Thiamet G] the figure was 106%; with `O=C(c1cccc(Cl)c1F)N1CCN(Cc2cccc(Nc3nccs3)n2)CC1`, 91.5%; with `O=C(Cn1ccnc1[N+](=O)[O-])NCc1ccccc1` [Benznidazole], 92.8%.

Consider `CC[C@@]1(O)C(=O)OCc2c1cc1n(c2=O)Cc2cc3cc(O)ccc3nc2-1` [Hydroxy Camptothecine], for which the cell viability came to 4.13%. The figure for `C[C@H](Nc1ncnc2[nH]cnc12)c1cc2ccc(F)cc2nc1-c1ccccn1` is 85%. The figure for `CC1(C)[C@@H](O[C@H]2O[C@H](C(=O)O)[C@@H](O)[C@H](O)[C@H]2O[C@@H]2O[C@H](C(=O)O)[C@@H](O)[C@H](O)[C@H]2O)CC[C@]2(C)[C@H]3C(=O)C=C4[C@@H]5C[C@@](C)(C(=O)O)CC[C@]5(C)CC[C@@]4(C)[C@]3(C)CC[C@@H]12` [Dipotassium glycyrrhizinate] is 112%; for `O=C(NC1(c2ccccc2)CC1)c1c(CN2CCC(N3CCCCC3)CC2)c(-c2cccc(C(F)(F)F)c2)nc2cc(Br)ccc12` it is 58.4%. The figure for `O=c1cc(-c2ccc(O)cc2)oc2cccc(O)c12` [4',5-Dihydroxyflavone] is 84.6%; for `C[C@@H]1CC[C@H]2C(C)(C)[C@H]3C[C@@]12CC[C@@]3(C)O` [Cedrol] it is 107%; for `N#Cc1cc2cc(CN3CCC(Nc4ncnc5sc(CC(F)(F)F)cc45)CC3)ccc2[nH]1` it is 51.2%. As for `CCC(CC)(NC(=O)C(C)C)C(=O)N[C@@H](CCCN=C(N)N)C(=O)NC1(C(=O)NC(c2ccc(F)cc2)c2ccc(F)cc2)CCCC1`, the cell viability is 98.3%. With `CNCCc1ccccn1` [Betahistine] the figure was 103%; with `O=C(O)c1ccc(O)cc1` [4-Hydroxybenzoic acid], 97.5%; with `CC(C)C(=O)Nc1ccc([N+](=O)[O-])c(C(F)(F)F)c1` [Flutamide (Eulexin)], 92.3%.

The values are drawn from the supplement of paper PMC10981050.
